These results are taken from PubChem BioAssay (NCATS).

Records with an inconclusive call do not appear. The source made the active and inactive calls. Unless noted, calls follow the shape of the full dose curve. A value given as a limit tells only on which side of the number the result lay.

For test [1], the target named is Lysosomal acid glucosylceramidase (Homo sapiens) (UniProt P04062). Briefly: Glucocerebrosidase-p2 (AID 348; in the data active = potency below about 10 µM; also: potency is read from the fitted curve at half-maximal effect). The note with it: purified GBA, blue fluorogenic substrate, 40 min. The procedure, abridged:
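Normal human glucocerebrosidase (0.2 nM) with blue fluorogenic substrate (80 uM final) in citrate/phosphate pH 5.9 with 10mM sodium taurocholate, 0.01% tween-20; 40 min RT, NaOH/glycine stop; fluorescence Ex 365/Em 440; AC50 from a titration from 0.6 nM upwards.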

The nature of test [2]: AP1 Signaling Pathway (AID 357; active = well fitted curve in either direction with a large enough effect, not every such curve was filed as active;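 also: ME-180 reporter cells stimulated with EGF at its EC50 level; % is scaled to controls: 0 for no effect and ±100 for the full control effect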). The note with it: ME-180 AP-1-bla reporter, EGF-induced, beta-lactamase ratio, 5 h; at 7.69 µM (top of the series) unless noted. The procedure, abridged:
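A ratiometric CCF4 readout (405 nm excitation; 460 and 530 nm emission) quantified AP-1-driven beta-lactamase in ME-180 cells after 5 h with compound and EC50 EGF; AC50 values were derived for activators and inhibitors.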

Test [3] addresses Cytochrome P450 1A2 (Homo sapiens) (UniProt P05177). Briefly: p450-cyp1a2 (AID 410). Also: potency is read from the fitted curve at half-maximal effect.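 As to activity change, negative = inhibition: -100% = full effect of reference inhibitor.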 The note with it: recombinant CYP1A2, luciferin-ME demethylation, luminescence; series mostly up to 57 µM. The procedure, abridged: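 Read-out is luminescence from luciferin produced by CYP1A2 demethylation of Luciferin-ME (100uM, at Km). Detection reagent stopped the 60 min NADPH-dependent reaction; signals were normalized to 57 uM furafylline.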

A short description of test [4]: Stat Signaling Pathway (AID 446; active = well fitted curve in either direction with a large enough effect, not every such curve was filed as active;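 also: ME-180 cervical cancer cells given 40 pM IL-6 alongside compound; SIE-controlled beta-lactamase reporter measured as 460/530 nm FRET emission ratio; % is scaled to controls: 0 for no effect and ±100 for the full control effect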). As to conditions: ME-180 SIE beta-lactamase reporter, IL-6 stimulated, 5 h; at 7.69 µM (top of the series) unless noted. Summed up: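 Emission at 460 and 530 nm (excitation 405 nm) reports SIE-controlled beta-lactamase in ME-180 cells. Cells received compound with 40 pM IL-6 for 5 hrs at 37 C; data scaled between 300 pM IL-6 and 125 nM JAK-inhibitor controls.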

Test [5] deals with Glucocorticoid receptor (Homo sapiens) (UniProt P04150). Briefly: GR-EFC Redistribution (AID 451). Also: potency is read from the fitted curve at half-maximal effect. As to conditions: CHO-K1 GR-EFC translocation, beta-gal luminescence, 2 h. Summed up: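 CHO-K1 cells stably expressing nuclear-localized β-gal enzyme acceptor and GR fused C-terminally to the enzyme donor fragment; ligand-driven nuclear translocation restores β-gal by complementation. Compounds titrated up to 46 uM final, 2 h at 37 °C; luminescence read.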
Sequence of Glucocorticoid receptor (Homo sapiens) (P04150 whole entry, looked up, the tested form may be a part): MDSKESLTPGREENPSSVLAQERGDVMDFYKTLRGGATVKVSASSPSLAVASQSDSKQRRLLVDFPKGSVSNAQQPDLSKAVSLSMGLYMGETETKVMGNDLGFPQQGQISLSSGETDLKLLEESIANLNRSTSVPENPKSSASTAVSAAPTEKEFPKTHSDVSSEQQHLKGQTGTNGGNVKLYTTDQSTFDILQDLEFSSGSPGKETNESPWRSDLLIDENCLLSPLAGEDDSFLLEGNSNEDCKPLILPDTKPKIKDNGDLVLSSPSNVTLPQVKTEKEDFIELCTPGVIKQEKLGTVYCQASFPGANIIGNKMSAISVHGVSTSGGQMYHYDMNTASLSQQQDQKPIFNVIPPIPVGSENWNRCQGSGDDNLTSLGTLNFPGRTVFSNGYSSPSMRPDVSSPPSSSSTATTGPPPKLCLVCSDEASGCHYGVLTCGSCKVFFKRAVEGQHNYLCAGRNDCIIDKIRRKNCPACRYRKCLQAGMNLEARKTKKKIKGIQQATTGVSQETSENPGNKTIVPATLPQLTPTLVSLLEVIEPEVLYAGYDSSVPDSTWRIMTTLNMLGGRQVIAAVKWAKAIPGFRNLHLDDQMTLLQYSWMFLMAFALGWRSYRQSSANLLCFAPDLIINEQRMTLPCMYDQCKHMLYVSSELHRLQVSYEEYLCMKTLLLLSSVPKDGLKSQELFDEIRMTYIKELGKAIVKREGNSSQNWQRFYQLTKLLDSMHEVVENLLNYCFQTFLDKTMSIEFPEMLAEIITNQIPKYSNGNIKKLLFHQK

Test [6] concerns the target Mitogen-activated protein kinase 10 (Mus musculus) (UniProt Q61831). Briefly: JNK3 AlphaScreen Assay (AID 530; active = well fitted curve in either direction with a large enough effect, not every such curve was filed as active;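 also: kinase came from lysate of stimulated human HepG2 cells; % is scaled to controls: 0 for no effect and ±100 for the full control effect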). The note with it: JNK3 lysate, c-Jun phosphorylation; series mostly up to 57.1 µM. The procedure, abridged: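 Biotinylated GST-cJun(1-79) served as substrate for JNK3 in HepG2 lysates stimulated with IL-1beta and TNF-alpha. ATP was 10 uM final, pH 7.6. Ser73 phosphorylation was quantified by AlphaScreen (680 nm excitation).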
(In general: Alpha assays give light when donor and acceptor beads are brought close together.)

Test [7] has as its target 3',5'-cyclic-AMP phosphodiesterase 4B (Homo sapiens) (UniProt Q07343). Briefly: qHTS Assay for Inhibitors of PDE-IV (AID 607; active = well fitted activation curve with a large enough effect in the main read-out, with a control signal flat, not every such curve was filed as active; also: % of control where 0% means no effect). The note with it: HEK293 ACTOne CNG channel cells, membrane potential fluorescence; series mostly up to 22.9 µM. Summed up: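 The readout is membrane depolarisation from a cAMP-sensing CNG channel, detected with a potential dye at ex 535/em 590. Cells were HEK293-derived (endogenous PDE-IV) at 1000 cells/well, titrated up to 22.9 uM final.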

The target of test [8] is Cytochrome P450 2D6 (Homo sapiens) (UniProt P10635). Briefly: qHTS Assay for Inhibitors and Substrates of Cytochrome P450 2D6 (AID 891; active = well fitted curve in the direction sought with a large enough effect; an effect the other way counts as inactive or inconclusive; also: potency is read from the fitted curve at half-maximal effect; nearly all actives have a fitted effect of over 60% in size). As to conditions: recombinant CYP2D6, luciferin-ME EGE luminescence; series mostly up to 57.1 µM. The procedure, abridged:
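Luminescent read-out of luciferin formed by 5 nM human CYP2D6 demethylating 30 uM Luciferin-ME EGE (Km level) over 60 min at room temperature after NADPH regeneration addition. Data normalized to full inhibition by 1.43 uM quinidine.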
On the technique in general: In qHTS, concentration-response curves come from the screen itself.

Test [9] in a line: qHTS Assay for Identification of Small Molecule Agonists for Hypoxia Response Element Signaling Pathway (AID 914; active = well fitted activation curve with a large enough effect in the signal ratio, with a control signal flat, not every such curve was filed as active; the % refers to the signal ratio; also: % of control where 0% means no effect). The note with it: ME-180 (cervical carcinoma) HRE-bla reporter, beta-lactamase ratio, CoCl2, 17 h; activation: stronger effect = higher value. The procedure, abridged: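 In Opti-MEM containing 0.5% dialyzed FBS and 10 mM HEPES, ME-180 HRE-bla cells received a compound titration and EC50 CoCl2. They were incubated 17 hours, then CCF4-loaded 2.5 hours at room temperature before ratio reading.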

Test [10] can be described thus: qHTS Assay for Lipid Storage Modulators (AID 1519). The note with it: Drosophila S3 cells, BODIPY lipid droplet/cell ratio, laser cytometry, cells loaded with oleic acid; for activity change, negative = inhibition: at 57.5 µM (top of the series). The procedure, abridged: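 Cells seeded at 5,000 per well were treated with compounds over a concentration series and loaded with oleic acid (400 uM, as added). Lipid droplet fluorescence (488 nm excitation, 500-530 nm channel) was read by laser-scanning cytometry and normalized to 20 uM Triacsin C.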

Test [11] in a line: Primary qHTS for small molecule stabilizers of the endoplasmic reticulum resident proteome: Secreted ER Calcium Modulated Protein (SERCaMP) assay (AID 1508630; active = well fitted curve in the direction sought with a large enough effect; an effect the other way counts as inactive or inconclusive; also: % is scaled to controls: 0 for no effect and ±100 for the full control effect). The note with it: SH-SY5Y GLuc-SERCaMP (Gaussia luciferase released on ER calcium loss) secretion, thapsigargin, luminescence; series mostly up to 38.4 µM. Summed up: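 The SH-SY5Y reporter protocol was run at 3 concentrations up to 38.3 uM (primary) or 11 concentrations (follow-up): 16 h compound, 100 nM thapsigargin for 4 h, then extracellular luciferase luminescence.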

In test [12] the target is Cytochrome P450 3A4 (Homo sapiens) (UniProt P08684). Briefly: qHTS Assay for Activators of Cytochrome P450 3A4 (AID 885; active = well fitted curve in the direction sought with a large enough effect; an effect the other way counts as inactive or inconclusive; also: nearly all actives have a fitted effect of over 65% in size; also: potency is read from the fitted curve at half-maximal effect). The note with it: recombinant CYP3A4, Luciferin-PPXE luminescence, 60 min; series mostly up to 57.1 µM. Summed up:
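Activators are scored by enhanced luminescence from CYP3A4 conversion of luciferin-PPXE (25uM, equal to KM) to luciferin, after 60 min at RT with an NADPH-regenerating system.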

The target of test [13] is Cytochrome P450 2C19 (Homo sapiens) (UniProt P33261). Briefly: qHTS Assay for Inhibitors and Substrates of Cytochrome P450 2C19 (AID 899; active = well fitted curve in the direction sought with a large enough effect; an effect the other way counts as inactive or inconclusive; also: potency is read from the fitted curve at half-maximal effect; nearly all actives have a fitted effect of over 60% in size). As to conditions: recombinant CYP2C19, luciferin-H EGE luminescence; series mostly up to 57.1 µM. The procedure, abridged:
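Human CYP2C19 (5nM) with Luciferin-H EGE at 10uM (its KM) in 50mM KPO4 was preincubated with compound for 10 min at 37C. NADPH regeneration started a 60 min 37C reaction. Luciferin was read by luminescence, normalized to 57uM ketoconazole.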

Test [14] addresses Cytochrome P450 3A4 (Homo sapiens) (UniProt P08684). Briefly: qHTS Assay for Inhibitors and Substrates of Cytochrome P450 3A4 (AID 884; active = well fitted curve in the direction sought with a large enough effect; an effect the other way counts as inactive or inconclusive; also: % is scaled to controls: 0 for no effect and ±100 for the full control effect; nearly all actives have a fitted effect of over 50% in size). The note with it: recombinant CYP3A4, Luciferin-PPXE luminescence; series mostly up to 57.1 µM. The procedure, abridged:
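Luminescent readout of luciferin produced by CYP3A4 (20 nM) dealkylation of Luciferin-PPXE, 25 uM (its KM). NADPH-driven reaction ran 60 min at RT after 10 min compound preincubation; data scaled to 57 uM ketoconazole as 100% inhibition.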

Where [15] appears, read: measured here: cell count channel max response.
Where [16] appears, read: measured here: lipid channel max response.

Sequence of Cytochrome P450 3A4 (Homo sapiens) (P08684 whole entry, looked up): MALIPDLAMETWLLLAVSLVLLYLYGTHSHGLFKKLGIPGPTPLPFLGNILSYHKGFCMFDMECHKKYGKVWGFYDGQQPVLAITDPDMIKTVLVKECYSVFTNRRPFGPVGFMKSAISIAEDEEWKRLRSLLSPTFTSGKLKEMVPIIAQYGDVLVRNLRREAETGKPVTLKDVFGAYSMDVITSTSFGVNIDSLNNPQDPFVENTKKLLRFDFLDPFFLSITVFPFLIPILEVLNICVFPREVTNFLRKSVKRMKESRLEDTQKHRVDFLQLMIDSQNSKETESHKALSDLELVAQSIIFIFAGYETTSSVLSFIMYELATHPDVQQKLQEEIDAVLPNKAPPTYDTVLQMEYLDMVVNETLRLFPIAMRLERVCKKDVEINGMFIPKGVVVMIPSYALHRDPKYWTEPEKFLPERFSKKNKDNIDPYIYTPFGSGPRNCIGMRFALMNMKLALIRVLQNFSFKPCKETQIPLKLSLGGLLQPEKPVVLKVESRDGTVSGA
Sequence of Cytochrome P450 1A2 (Homo sapiens) (P05177 whole entry, looked up): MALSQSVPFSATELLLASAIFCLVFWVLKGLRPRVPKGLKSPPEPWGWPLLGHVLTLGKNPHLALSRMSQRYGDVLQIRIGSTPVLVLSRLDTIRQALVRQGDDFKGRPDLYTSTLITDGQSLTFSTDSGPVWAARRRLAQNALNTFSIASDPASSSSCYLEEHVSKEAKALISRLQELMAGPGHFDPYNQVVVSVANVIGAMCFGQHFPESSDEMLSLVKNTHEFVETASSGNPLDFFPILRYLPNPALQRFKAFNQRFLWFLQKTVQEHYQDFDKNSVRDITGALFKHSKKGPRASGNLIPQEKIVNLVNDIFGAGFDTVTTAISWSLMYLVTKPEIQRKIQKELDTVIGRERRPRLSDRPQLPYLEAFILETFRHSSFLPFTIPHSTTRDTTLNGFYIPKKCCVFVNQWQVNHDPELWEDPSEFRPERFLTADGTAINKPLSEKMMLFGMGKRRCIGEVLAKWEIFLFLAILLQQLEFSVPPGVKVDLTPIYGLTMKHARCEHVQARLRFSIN
Sequence of 3',5'-cyclic-AMP phosphodiesterase 4B (Homo sapiens) (Q07343 whole entry, looked up): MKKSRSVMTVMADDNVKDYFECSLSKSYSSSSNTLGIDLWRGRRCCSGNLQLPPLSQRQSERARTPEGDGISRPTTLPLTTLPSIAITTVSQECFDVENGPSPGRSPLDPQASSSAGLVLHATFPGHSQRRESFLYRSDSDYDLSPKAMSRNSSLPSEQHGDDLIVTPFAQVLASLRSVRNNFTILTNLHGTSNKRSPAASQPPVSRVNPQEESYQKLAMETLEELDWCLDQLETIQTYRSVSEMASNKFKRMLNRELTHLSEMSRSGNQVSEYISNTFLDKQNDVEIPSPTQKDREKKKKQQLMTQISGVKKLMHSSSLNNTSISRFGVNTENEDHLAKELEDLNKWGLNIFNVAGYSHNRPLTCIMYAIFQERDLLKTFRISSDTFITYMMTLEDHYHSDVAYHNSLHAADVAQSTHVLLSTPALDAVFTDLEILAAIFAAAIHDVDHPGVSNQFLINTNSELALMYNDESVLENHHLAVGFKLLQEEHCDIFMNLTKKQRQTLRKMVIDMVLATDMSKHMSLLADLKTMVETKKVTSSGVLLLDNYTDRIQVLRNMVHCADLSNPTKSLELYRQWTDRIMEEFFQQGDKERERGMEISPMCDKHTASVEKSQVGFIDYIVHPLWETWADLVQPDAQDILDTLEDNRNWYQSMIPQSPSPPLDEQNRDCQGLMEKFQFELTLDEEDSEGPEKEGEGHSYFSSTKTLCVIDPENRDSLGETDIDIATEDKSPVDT
Sequence of Cytochrome P450 2D6 (Homo sapiens) (P10635 whole entry, looked up): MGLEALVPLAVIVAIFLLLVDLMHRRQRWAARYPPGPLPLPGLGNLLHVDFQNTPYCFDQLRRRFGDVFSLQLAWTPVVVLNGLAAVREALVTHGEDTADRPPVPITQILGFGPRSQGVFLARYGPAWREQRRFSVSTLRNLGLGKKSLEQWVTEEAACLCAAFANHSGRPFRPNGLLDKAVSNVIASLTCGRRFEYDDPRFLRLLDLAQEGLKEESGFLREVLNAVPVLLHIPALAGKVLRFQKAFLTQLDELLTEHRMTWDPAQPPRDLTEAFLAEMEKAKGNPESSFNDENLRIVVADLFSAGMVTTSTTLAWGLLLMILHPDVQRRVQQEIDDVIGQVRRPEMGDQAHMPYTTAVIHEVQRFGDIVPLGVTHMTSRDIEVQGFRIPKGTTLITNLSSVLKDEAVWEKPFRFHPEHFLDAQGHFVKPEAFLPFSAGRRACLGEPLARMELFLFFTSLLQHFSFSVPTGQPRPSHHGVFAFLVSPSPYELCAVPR
Sequence of Lysosomal acid glucosylceramidase (Homo sapiens) (P04062 whole entry, looked up): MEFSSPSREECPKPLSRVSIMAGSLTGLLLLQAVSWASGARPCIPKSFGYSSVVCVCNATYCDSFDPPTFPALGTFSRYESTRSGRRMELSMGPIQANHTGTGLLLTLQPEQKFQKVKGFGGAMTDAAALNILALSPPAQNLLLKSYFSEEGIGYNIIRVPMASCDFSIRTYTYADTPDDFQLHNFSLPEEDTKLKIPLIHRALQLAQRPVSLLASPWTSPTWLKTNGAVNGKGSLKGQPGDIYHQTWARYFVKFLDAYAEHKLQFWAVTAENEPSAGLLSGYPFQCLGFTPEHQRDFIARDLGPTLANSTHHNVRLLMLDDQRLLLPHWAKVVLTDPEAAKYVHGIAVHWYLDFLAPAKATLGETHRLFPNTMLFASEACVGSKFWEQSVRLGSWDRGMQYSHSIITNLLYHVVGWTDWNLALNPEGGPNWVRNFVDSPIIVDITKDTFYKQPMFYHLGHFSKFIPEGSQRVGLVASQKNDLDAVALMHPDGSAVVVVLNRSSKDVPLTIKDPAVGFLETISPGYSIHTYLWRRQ
Sequence of Cytochrome P450 2C19 (Homo sapiens) (P33261 whole entry, looked up): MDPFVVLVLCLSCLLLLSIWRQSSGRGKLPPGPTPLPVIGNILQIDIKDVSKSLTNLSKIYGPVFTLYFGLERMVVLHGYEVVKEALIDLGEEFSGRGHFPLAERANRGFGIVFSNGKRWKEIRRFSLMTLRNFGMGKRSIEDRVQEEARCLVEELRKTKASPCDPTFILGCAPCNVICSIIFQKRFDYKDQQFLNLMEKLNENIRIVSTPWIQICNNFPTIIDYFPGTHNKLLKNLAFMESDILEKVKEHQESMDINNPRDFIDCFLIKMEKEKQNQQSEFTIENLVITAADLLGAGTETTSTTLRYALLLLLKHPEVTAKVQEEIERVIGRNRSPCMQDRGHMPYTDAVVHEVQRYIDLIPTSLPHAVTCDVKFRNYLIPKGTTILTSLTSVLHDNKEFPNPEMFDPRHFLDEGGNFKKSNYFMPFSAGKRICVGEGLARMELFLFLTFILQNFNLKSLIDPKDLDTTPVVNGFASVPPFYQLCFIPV

As to `COC(=O)N1CCC2(CCN(Cc3ccccc3OC)CC2)CC1`, the Potency in test [1] was > 11.4 µM (inactive); in [5] it was > 46 µM (inactive); in [8] it was 2 µM (active). Also, the values for the activity change, negative = inhibition in [2] and in test [10] were 8.84% (inactive) and 2.37% (inactive), respectively. Besides, the Potency result in [3], in test [6] and in test [7] was “inactive” each time. Also, the activity, negative = inhibition in test [4] was -8.38% (inactive). The activation in test [9] is 2.91% (inactive). Further, the figures for the max response in [10] (setting [15]) and in test [10] (setting [16]) were 6.33% and 9.77%, respectively. The outcome in test [11] was inactive.

On to `CC(C)CN1CCCC2(CCN(C(=O)c3cccn3C)CC2)C1`, for which the Potency in test [1] is > 11.4 µM (inactive); in test [5], > 46 µM (inactive). The results for the activity change, negative = inhibition in test [2] and in test [10] were -3.67% (inactive) and 6.1% (inactive), respectively. Further, the Potency result in test [3], in test [6], in test [7] and in test [12] was “inactive” in each case. Further, the activity, negative = inhibition in test [4] was 12.4% (inactive). Further, the max response was determined as 16.8% in test [10] (setting [15]) and 26.5% in test [10] (setting [16]). Further, the outcome in test [11] was inactive.

Consider `O=C(Oc1ccccc1)N1CCC2(CCCN(c3ccccn3)C2)CC1`, for which the Potency in test [1] was > 11.4 µM (inactive); in test [3] it was 20 µM (active); in test [5] it was > 46 µM (inactive); in [13], 7.94 µM (active). Moreover, the results for the activity change, negative = inhibition in test [2] and in test [10] were -14.7% (inactive) and 1.87% (inactive), respectively. In test [4], the activity, negative = inhibition was 2.71% (inactive). Moreover, the Potency result in test [6] and in test [12] was “inactive” each time. The max response in [10] (setting [15]) is -15.5%; in test [10] (setting [16]), -9.96%. For the same compound, the result in [11] was inactive.

`O=C(c1cccc(F)c1)N1CCC2(CCN(Cc3nccs3)CC2)CC1`: the Potency is > 11.4 µM (inactive) in [1]; 1.58 µM (active) in [3]; > 46 µM (inactive) in test [5]; 15.8 µM (active) in [12]; 1.58 µM (active) in [13]. The results for the activity change, negative = inhibition in test [2] and in test [10] were -8.17% (inactive) and 6.34% (inactive), respectively. Moreover, the activity, negative = inhibition in [4] was -0.835% (inactive). For the same compound, in [14], the Potency result is “inactive”. Moreover, the max response is 8.7% in test [10] (setting [15]) and 20.4% in test [10] (setting [16]). In [11], the result was inactive.

On to `COc1ccccc1CN1CCC2(CC1)CCN(C(=O)c1c(C)noc1C)CC2`, for which the Potency in test [1] is > 11.4 µM (inactive); in [5], > 46 µM (inactive); in [8], 7.94 µM (active). In addition, the activity change, negative = inhibition in test [2] was 4.81% (inactive); in [10], 1.42% (inactive). Moreover, the Potency entry in [3], in test [6] and in [7] was “inactive” each time. Also, the activity, negative = inhibition in [4] is -4.2% (inactive). Moreover, the max response in test [10] (setting [15]) amounted to 11.3%; in test [10] (setting [16]), 18.8%. Moreover, the outcome in test [11] was inactive.

As for `COc1ccc(NC(=O)N2CCC3(CC2)CCN(S(C)(=O)=O)CC3)cc1`, the Potency in test [1] was > 11.4 µM (inactive); in [5] it was > 46 µM (inactive); in test [13], 3.16 µM (active). For the same compound, the activity change, negative = inhibition in test [2] is -1.54% (inactive); in [10], 8.18% (inactive). Further, the Potency entry in test [3], in test [6] and in test [7] was “inactive” throughout. In addition, the activity, negative = inhibition in [4] was 2.59% (inactive). Also, the max response in [10] (setting [15]) is 16.5%; in test [10] (setting [16]), 28.9%. In [11], the result was inactive.

For the compound `COc1ccccc1CN1CCC2(CC1)CCN(C(=O)c1cccn1C)CC2`, the Potency was > 11.4 µM (inactive) in test [1], > 46 µM (inactive) in test [5] and 3.98 µM (active) in test [8]. Moreover, the activity change, negative = inhibition in test [2] was 6.08% (inactive); in [10] it was -1.94% (inactive). For the same compound, the Potency entry in [3], in [6] and in test [7] was “inactive” each time. For the same compound, the activity, negative = inhibition in [4] was -5.76% (inactive). Further, the max response in [10] (setting [15]) was 8.14%; in [10] (setting [16]) it was 8.04%. The outcome in test [11] was inactive.
